From the supplement of paper PMC11732987, “Enantioselective OTUD7B fragment discovery through chemoproteomics screening and high-throughput optimisation” (Communications Chemistry, 2025)

Tests used:
Assay in all cases: log2 ratio of Biotin-Ahx-Ub-VS probe labelling (fragment/DMSO); higher = less target engagement (more negative = stronger competition), active = hit call of the paper (q ≤ 0.05, log2 ratio ≤ -1)
Settings in all cases: compound concentration: 200 uM; treatment time: 3 h
OTUD6B = biological target: T1, OTUD6B (UniProt Q8N6M0)
T1 sequence (whole entry): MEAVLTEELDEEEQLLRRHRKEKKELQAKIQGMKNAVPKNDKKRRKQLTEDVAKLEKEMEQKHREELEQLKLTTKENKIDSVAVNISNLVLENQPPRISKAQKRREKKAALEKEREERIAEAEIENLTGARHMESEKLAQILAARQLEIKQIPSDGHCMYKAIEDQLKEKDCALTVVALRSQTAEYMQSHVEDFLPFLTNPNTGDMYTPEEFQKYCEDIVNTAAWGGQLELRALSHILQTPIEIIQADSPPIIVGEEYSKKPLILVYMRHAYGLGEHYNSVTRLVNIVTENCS
Method in brief: (§1)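 Fragment (200 µM) or vehicle was incubated for 3 h with triplicate HEK293T lysate samples of 495 µg, which were then treated with Biotin-Ahx-Ub-VS at 0.5 µM final for 1 h. Labelled DUBs were enriched on NeutrAvidin, digested with LysC and trypsin, and analysed by diaPASEF LC-MS/MS. Values are average log2 fragment/vehicle ratios from an unpaired t-test on global-median-normalised Spectronaut label-free quantities, using proteins with ≥2 unique peptides.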

OTUD7B = biological target: T2, OTUD7B (UniProt Q6GQQ9)
T2 sequence (whole entry): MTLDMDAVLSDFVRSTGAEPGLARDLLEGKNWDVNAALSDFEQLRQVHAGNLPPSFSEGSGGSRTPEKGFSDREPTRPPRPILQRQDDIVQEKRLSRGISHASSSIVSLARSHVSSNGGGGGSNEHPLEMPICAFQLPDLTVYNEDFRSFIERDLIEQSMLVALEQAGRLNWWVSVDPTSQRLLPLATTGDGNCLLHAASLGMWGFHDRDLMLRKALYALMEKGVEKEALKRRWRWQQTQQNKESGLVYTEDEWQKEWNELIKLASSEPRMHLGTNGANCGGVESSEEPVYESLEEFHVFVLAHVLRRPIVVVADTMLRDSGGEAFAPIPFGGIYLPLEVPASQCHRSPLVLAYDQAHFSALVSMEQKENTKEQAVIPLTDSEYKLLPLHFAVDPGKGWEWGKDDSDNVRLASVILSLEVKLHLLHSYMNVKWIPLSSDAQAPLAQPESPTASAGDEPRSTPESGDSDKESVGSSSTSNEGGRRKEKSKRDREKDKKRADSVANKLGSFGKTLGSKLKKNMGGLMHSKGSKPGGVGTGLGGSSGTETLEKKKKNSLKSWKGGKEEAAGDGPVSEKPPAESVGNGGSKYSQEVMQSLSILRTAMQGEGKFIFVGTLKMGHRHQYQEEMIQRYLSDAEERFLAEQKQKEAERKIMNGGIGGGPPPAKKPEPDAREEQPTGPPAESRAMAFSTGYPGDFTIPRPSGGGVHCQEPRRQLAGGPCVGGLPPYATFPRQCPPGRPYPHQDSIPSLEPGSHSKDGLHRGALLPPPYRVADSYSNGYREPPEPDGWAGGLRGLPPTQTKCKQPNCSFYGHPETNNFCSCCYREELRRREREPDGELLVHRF
Method in brief: as §1

PRPF8 = PRPF8 (UniProt Q6P2Q9)
Method in brief: as §1

PSMD7 = biological target: T3, PSMD7 (UniProt P51665)
T3 sequence (whole entry): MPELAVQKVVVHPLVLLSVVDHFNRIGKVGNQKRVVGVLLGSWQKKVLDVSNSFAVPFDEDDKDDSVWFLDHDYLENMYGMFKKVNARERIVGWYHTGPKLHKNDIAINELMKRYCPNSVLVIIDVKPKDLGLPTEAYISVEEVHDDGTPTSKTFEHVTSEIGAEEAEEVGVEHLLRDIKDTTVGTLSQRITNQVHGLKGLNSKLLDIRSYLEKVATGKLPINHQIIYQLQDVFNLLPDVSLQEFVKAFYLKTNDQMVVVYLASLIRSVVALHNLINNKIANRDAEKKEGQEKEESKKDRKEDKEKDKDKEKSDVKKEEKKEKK
Method in brief: as §1

UCHL1 = UCHL1 (UniProt P09936)
Chain of UCHL1 (P09936 whole entry, looked up): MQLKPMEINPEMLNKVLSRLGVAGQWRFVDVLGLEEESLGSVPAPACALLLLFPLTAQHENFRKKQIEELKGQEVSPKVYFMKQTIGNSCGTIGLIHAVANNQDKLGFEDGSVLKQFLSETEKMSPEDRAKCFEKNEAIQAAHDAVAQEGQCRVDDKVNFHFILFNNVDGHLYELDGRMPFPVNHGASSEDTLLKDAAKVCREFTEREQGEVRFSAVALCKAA
Method in brief: as §1

UCHL3 = biological target: T4, UCHL3 (UniProt P15374)
T4 sequence (whole entry): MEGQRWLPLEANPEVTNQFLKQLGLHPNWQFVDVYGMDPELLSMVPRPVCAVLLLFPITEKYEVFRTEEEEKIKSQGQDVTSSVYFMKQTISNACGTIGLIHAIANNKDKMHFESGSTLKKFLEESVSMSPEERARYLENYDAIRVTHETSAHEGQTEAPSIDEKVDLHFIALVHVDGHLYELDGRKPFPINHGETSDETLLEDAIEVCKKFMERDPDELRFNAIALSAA
Method in brief: as §1

UCHL5 = biological target: T5, UCHL5 (UniProt Q9Y5K5)
T5 sequence (whole entry): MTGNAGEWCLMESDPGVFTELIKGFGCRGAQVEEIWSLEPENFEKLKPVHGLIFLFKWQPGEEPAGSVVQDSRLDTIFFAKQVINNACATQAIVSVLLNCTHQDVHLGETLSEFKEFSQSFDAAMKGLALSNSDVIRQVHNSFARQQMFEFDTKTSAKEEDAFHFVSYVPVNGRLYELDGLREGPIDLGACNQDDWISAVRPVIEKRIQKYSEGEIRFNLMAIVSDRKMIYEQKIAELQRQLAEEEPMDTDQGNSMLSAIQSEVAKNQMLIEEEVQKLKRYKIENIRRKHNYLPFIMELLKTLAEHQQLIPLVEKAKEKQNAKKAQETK
Method in brief: as §1

USP10 = USP10 (UniProt Q14694)
Chain of USP10 (Q14694 whole entry): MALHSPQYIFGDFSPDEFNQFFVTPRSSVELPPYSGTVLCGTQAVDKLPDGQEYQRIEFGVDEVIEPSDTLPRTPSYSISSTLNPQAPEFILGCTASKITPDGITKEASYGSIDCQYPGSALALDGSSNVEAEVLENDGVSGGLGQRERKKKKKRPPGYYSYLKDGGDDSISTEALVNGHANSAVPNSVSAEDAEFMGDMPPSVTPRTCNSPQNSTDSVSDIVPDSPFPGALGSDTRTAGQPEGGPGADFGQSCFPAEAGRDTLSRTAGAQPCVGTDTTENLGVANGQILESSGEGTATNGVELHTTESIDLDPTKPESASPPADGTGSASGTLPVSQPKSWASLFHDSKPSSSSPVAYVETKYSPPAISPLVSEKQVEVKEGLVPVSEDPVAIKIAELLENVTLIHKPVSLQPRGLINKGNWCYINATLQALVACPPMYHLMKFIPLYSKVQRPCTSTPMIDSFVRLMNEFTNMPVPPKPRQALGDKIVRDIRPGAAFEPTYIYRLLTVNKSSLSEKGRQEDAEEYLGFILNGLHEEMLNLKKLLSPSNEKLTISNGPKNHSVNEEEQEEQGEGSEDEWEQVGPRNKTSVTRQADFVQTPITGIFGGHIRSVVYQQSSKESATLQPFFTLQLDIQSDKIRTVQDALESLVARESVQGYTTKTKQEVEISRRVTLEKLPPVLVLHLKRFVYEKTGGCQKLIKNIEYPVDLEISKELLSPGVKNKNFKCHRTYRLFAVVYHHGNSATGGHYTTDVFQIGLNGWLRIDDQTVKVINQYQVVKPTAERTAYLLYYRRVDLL
Method in brief: as §1

USP15 = biological target: T6, USP15 (UniProt Q9Y4E8)
T6 sequence (whole entry): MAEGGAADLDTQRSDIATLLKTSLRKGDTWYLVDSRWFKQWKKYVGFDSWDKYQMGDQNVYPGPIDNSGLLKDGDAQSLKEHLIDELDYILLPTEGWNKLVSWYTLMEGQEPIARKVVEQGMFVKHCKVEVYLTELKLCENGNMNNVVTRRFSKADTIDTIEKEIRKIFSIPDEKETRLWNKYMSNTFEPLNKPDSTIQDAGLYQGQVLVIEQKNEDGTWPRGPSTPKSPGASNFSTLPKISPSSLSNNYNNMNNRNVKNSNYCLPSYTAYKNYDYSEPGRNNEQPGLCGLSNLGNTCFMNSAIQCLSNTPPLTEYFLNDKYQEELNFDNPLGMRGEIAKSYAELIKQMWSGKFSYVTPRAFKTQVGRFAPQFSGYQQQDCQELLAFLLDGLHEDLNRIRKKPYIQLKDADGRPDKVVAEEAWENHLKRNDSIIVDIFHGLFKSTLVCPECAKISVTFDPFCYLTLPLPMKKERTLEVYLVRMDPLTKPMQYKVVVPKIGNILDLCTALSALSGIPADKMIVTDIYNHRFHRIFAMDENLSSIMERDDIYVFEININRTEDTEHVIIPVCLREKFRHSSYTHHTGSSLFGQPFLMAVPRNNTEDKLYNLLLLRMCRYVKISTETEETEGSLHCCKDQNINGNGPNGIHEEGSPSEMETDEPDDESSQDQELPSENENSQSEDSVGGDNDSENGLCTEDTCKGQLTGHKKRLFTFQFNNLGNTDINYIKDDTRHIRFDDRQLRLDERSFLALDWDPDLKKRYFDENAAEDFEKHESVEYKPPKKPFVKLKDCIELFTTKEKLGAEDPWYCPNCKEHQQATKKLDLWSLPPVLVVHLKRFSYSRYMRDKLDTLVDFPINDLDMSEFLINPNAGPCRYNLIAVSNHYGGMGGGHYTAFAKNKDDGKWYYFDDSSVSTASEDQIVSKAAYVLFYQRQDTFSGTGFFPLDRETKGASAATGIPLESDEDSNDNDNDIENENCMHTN
Method in brief: as §1

USP16 = USP16 (UniProt Q9Y5T5)
Chain of USP16 (Q9Y5T5 whole entry, looked up): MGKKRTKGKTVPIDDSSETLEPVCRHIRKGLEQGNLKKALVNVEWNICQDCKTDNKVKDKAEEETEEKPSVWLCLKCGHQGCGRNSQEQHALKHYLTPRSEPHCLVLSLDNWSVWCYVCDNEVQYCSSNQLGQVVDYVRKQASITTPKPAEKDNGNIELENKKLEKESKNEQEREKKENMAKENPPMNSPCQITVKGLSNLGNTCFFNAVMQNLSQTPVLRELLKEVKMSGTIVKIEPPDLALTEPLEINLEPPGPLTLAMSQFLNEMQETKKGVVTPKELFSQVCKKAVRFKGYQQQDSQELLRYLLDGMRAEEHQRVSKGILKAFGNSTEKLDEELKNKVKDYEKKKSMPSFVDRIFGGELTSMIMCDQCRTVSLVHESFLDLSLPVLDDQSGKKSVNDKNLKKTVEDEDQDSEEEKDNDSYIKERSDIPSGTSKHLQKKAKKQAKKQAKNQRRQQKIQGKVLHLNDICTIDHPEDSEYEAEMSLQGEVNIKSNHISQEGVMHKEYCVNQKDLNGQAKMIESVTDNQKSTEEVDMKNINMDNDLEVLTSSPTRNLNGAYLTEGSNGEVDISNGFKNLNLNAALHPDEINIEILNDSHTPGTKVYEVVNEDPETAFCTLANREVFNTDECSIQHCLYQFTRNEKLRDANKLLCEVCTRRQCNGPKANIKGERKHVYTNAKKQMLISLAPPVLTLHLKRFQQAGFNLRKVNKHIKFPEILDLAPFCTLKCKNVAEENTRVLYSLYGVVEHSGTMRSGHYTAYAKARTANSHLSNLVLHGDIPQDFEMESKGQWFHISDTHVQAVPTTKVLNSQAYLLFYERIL
Method in brief: as §1

Measured: log2 ratio of Biotin-Ahx-Ub-VS probe labelling

O=C(CCl)N1CCC(C(=O)N2CCCCCC2)CC1
inactive: OTUD6B 0.0239 | OTUD7B -0.19 | PRPF8 0.0601 | PSMD7 -0.0463 | UCHL3 0.241 | UCHL5 -0.191 | USP10 -0.0405 | USP15 -0.115 | USP16 -0.164
active: UCHL1 -1.19
